Sm TGR block – S. mansoni TGR enzyme inhibition. Q962Y6. purified TGR, DTNB reduction, TNB absorbance 405 nm. Potency, µM (doses to about 114 µM), without a hit: top-dose activity change, negative = inhibition, most hits filed as inhibitors. 3% of 360,000 active; note: potency is the fitted concentration of half-maximal effect; nearly all actives have a fitted effect of over 60% in size
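First, TGR (20 nM dispensed) and NADPH were mixed with compound. Second, a 15 min room-temperature incubation followed. Third, further NADPH and then DTNB were added to start the reaction. Finally, TNB absorbance was monitored kinetically.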
Pf growth 48h – P. falciparum growth inhibition at 48 hours (one generation). P. falciparum luciferase growth in erythrocytes, 48 h. Potency, µM (series often up to 28.7 µM), for the others: top-dose activity change, negative = inhibition, usual class: inhibitors. 5.9% of 310,000 active. AID 504832; note: potency is the fitted concentration of half-maximal effect
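Parasite viability was followed by luminescence of a genomically integrated firefly luciferase. Cultures held 0.1% parasitemia at 2% hematocrit (final), incubated under 5% CO2 at 37 C.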
Pf growth 96h – inhibits malaria parasite growth, 96 h. P. falciparum luciferase reporter growth, 96 h. Potency, µM (doses to about 28.7 µM), for inactives: top-dose activity change, negative = inhibition, most hits filed as inhibitors. AID 504834. 6.9% of 320,000 active; note: potency is the fitted concentration of half-maximal effect
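Erythrocytes infected with luciferase-expressing P. falciparum were dispensed at 2% hematocrit and 0.05% parasitemia (final), then incubated with compounds 96 hours at 37 C in 5% CO2. Luminescence after detection reagent addition reported growth.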
HCMV inh – human cytomegalovirus inhibition | activity change, negative = inhibition, % at 57.5 µM | AID 1259415 | 4.5% of 410,000 active | HFF cells, HCMV-luciferase reporter, 72 h; active compounds read low; in the data active = activity change below about -60%; inconclusive = no clear call, values can overlap the other calls; inactive = above about -39%
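Inhibition of viral replication was scored as loss of reporter luminescence in HFFs infected with HCMV-luciferase (MOI 1 PFU/cell) for 72 h; compounds tested at 2 doses, normalized to buffer and Salinomycin controls.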
Giardia FBPA inh – blocks Giardia fructose-bisphosphate aldolase activity; A8B2U2; purified Giardia FBPA; Potency, µM (titrated, usually from 59.6 µM), for the others: at the top dose activity, negative = inhibition, usual class: inhibitors; 0.71% of 290,000 active; note: potency is the fitted concentration of half-maximal effect; nearly all actives have a fitted effect of over 55% in size
Target sequence (A8B2U2 whole entry, looked up): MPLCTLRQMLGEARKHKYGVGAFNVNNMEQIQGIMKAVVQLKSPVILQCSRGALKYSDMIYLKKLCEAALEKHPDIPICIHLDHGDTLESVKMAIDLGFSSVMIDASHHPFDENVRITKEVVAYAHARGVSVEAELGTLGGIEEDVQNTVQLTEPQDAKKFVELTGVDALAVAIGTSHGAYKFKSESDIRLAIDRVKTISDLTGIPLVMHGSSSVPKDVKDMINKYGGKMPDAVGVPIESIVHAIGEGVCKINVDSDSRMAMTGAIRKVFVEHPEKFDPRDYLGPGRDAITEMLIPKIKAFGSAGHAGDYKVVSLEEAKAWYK
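40 nM FBPA preincubated 10 min at RT with compound (up to 57.5 uM final), then substrate plus GAPDH/TPI/NAD/arsenate coupling and diaphorase/resazurin added. Fluorescence read after 20 min at RT, 525/598 nm.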
Numbers without * were called inactive; ? = inconclusive; nt = not tested or not shown; + = active, no number; [ ] = remark or other dose. An excerpt weighted towards active compounds, which were near 14% of everything screened. Unless noted, calls come from the whole dose curve; as a rule, active = well fitted curve in the direction sought with a large enough effect; inconclusive = small, poorly fitted or top-dose-only effect, or another doubt; inactive = no such curve, though single readings can be large; an effect the other way counts as inactive or inconclusive. % is set by controls: 0 for no effect and ±100 for the full control effect.

SMILES | Sm TGR block | Pf growth 48h | Pf growth 96h | HCMV inh | Giardia FBPA inh
O=C1c2[nH]nc(-c3ccc(Br)cc3)c2C(c2cccc(O)c2)N1c1ccc(Cl)cc1 (centres undefined) | -0.3% | nt | nt | -105.1* | nt
CCCS(=O)(=O)NC(=O)C1(C)CCN(C(=O)c2nc(C)oc2C)C1 (centres undefined) | nt | nt | nt | 10.9 | nt
CCC(=O)N(CCc1ccccc1)Cc1cc2cc(OC)ccc2[nH]c1=O | -2.5% | 2.08µM* | -7.8% | -19.6 | -1.0%
Cc1cccc(C)c1NC(=O)c1oc2c(c1C)-c1nn(Cc3ccccc3)cc1CC2 | 5.9% | nt | nt | -81.5* | nt
Nc1sc(-c2ccccc2)n[n+]1Cc1cccc2cccnc12 | 15.5% | ? | ? | -99.1* | -0.4%
O=C(NCc1cccnc1)NC(=O)c1ccc(Cl)cc1 | -7.7% | 3.5% | -5.1% | -18.0 | 3.5%
COc1ccc(-c2cn3c(n2)sc2cc(C(=O)Nc4ccc(C)c(C)c4)ccc23)cc1 | 29.0% | nt | nt | nt | nt
OC[C@@H]1CN(Cc2ccco2)C[C@H](n2cnc3c(NCc4ccc(F)cc4)ncnc32)O1 | nt | nt | nt | -68.6* | nt
COc1ccccc1/C=C/C(C)=O | -7.7% | 5.8% | -18.4% | ? | 1.4%
O=c1cc2c(nn1Cc1ccc(F)cc1)-c1ccccc1CC2 | 17.9% | -13.0% | ? | ? | -5.6%
COC(=O)CCCC1=CC2=C(c3ccccc3)C(=O)C(C)(OC(=O)C3CCCC3)C(=O)C2=CN1Cc1ccc2c(c1)OCO2 (centres undefined) | 17.8µM* | ? | ? | -69.6* | ?
COC(=O)c1ccc(-n2nnc(-c3nc(-c4ccc5c(c4)OCO5)no3)c2C)cc1 | 10.1% | nt | nt | 5.0 | nt
O=C(NCC[C@@H]1CC[C@@H](NS(=O)(=O)Cc2ccccc2)[C@@H](CO)O1)C1CC1 | nt | nt | nt | -8.2 | nt
CCn1c(=O)n(CC)c2cc(N3CCCC3)c(NC(=O)c3ccccc3OC)cc21 | -1.9% | ? | -2.0% | ? | 3.7%
O=c1[nH][nH]c2c1[C@H](c1ccc(Cl)cc1)O[C@H](C1CC1)C2 | nt | nt | nt | -23.1 | nt
C[C@H](NC(=O)N1CCn2c1nc1ccccc12)C(=O)N1CCCCC1 | -6.1% | 12.6% | 22.6% | + | -12.0%
CN1C(=O)C(=Cc2cn(CC(=O)N3CCCC3)c3ccccc23)C(=O)N(C)C1=O | -0.2% | 6.7% | 2.6% | -4.8 | 9.3%
Cc1ccc(S(=O)(=O)Nc2c(C)n(C)n(-c3ccccc3)c2=O)cc1C(=O)OC(C)C(=O)N(C)c1ccccc1 (centres undefined) | 0.4% | -22.1% | 14.7µM* | ? | 4.8%
Fc1cccc(F)c1-n1c(CN2CCCC2)csc1=S | -0.8% | ? | 5.86µM* | -27.8 | 0.3%
CCCN1C(C(=O)c2ccccc2)=C(OC(=O)COc2ccccc2)c2ccccc2S1(=O)=O | 11.2µM* | nt | nt | -88.5* | nt
COc1ccc(C(=O)ON=C(C)c2nccs2)cc1 | nt | nt | nt | -27.5 | nt
CC(C)Oc1ccc(C(=O)NCC(c2ccc(N(C)C)cc2)N2CCCC2)cc1 (centres undefined) | -24.9% | nt | nt | -26.5 | nt
NC(CSCc1ccccc1Cl)C(=O)O (centres undefined) | 15.8µM* | 3.6% | 24.7% | -22.5 | -12.5%
O=C(NC1CCCc2c1cnn2-c1ccccc1F)c1ccccn1 (centres undefined) | 7.6% | -6.9% | -18.6% | -97.8* | -13.2%
CCN(CC)CCNC(=O)c1ccc(NC(=O)C2CCN(c3ncnc4sc(C)c(C)c34)CC2)cc1 | -10.3% | ? | ? | -71.1* | nt
SMILES | Sm TGR block | Pf growth 48h | Pf growth 96h | HCMV inh | Giardia FBPA inh
Clc1cccc(-c2nc(-c3ccc(-c4nn[nH]n4)cc3)no2)c1 | -23.0% | 90.6% | 58.8% | 52.0 | nt
CCc1c(C)c2ccc(OC(C)C(=O)NC(Cc3c[nH]c4ccc(O)cc34)C(=O)O)c(C)c2oc1=O (centres undefined) | -28.7% | -5.8% | 33.3% | -19.5 | -3.9%
C[C@@H]1CNC(=O)c2c(C(=O)N3CCN(c4ccccc4)CC3)ncn21 | nt | nt | nt | -5.4 | nt
O=C(C=Cc1ccccc1Cl)c1ccccc1 | nt | nt | nt | -24.1 | nt
CCn1c(=O)c2cc(C(=O)NCC(OC)OC)sc2c2ccccc21 | 1.2% | 9.8%[0.00184 µM] | 1.47µM* | 21.5 | 15.4%
O=C(Oc1ccccc1C(=O)Nc1ccccc1)c1ccccc1Br | 6.2% | 4.3% | -51.1% | -66.2* | -7.7%
COCCNC(=O)C1CCCN(C(=O)C2(c3ccc(Cl)cc3)CCCC2)CC1 (centres undefined) | nt | nt | nt | 4.7 | nt
COC(=O)C(C)N(C(=O)c1cccc2ccccc12)c1c(C)cccc1C (centres undefined) | -15.4% | 14.7µM* | nt | -24.2 | -1.6%
COc1cc2c(cc1OC)-c1cc(Nc3cccc(C)c3)nc(=O)n1CC2 | -0.4% | -22.5% | -10.7% | 22.8 | -11.2%
CCN1CCCC1CN=Cc1c(O)n(-c2ccccc2)c(=O)c2ccccc12 (centres undefined) | ? | 3.7µM* | 4.5%[5.75 µM] | -6.7 | 0.0%
CCC(=O)/C=C1/Sc2ccccc2N1CC | -22.5% | -23.4% | 391.0% | ? | -11.7%
CC(C)CCn1c(N2CCCC2)nc2c1c(=O)[nH]c(=O)n2C | 0.2% | -18.3% | 0.0% | 80.8 | 10.7%
Cc1cc(=O)oc2cc(OCC(=O)NCC3CCC(C(=O)O)CC3)ccc12 (centres undefined) | -7.2% | 37.7% | -0.1% | -30.2 | 3.8%
COc1cc([N+](=O)[O-])ccc1NC(=O)CSc1nc2ccccc2n1-c1ccccc1 | ? | 8.28µM* | 10.4µM* | ? | -0.9%
C[C@@H](NC(=O)/C(C#N)=C/c1ccc(O)c(O)c1)c1ccccc1 | -17.1% | ? | ? | -98.2* | -4.6%
Cc1ccc(OCC(=O)NNC(=O)c2cc3ccccc3o2)cc1C | 4.9% | 28.6% | 11.7µM* | 36.8 | 8.0%
O=C(Oc1c(-c2ccccc2)c(=O)n2c3c(cccc13)CC2)c1cccc([N+](=O)[O-])c1 | ? | 47.4% | 50.2% | -72.3* | -1.3%
Clc1ccc(Cn2ncc3c(N4CCN(c5ccccc5)CC4)ncnc32)cc1 | nt | nt | nt | -102.2* | nt
C#CC(=O)N(c1ccc(OC)cc1OC)C(C(=O)NC1CCCC1)c1cccs1 (centres undefined) | 1.58µM* | 2.7% | -35.2% | -99.5* | -0.5%
COC(CNc1nc(SC)nc2sc3c(c12)CCN(C)C3)OC | 0.6% | ? | 5.22µM* | -5.9 | -17.7%
Cc1ccc(Sc2ncccc2C(=O)O)c(C)c1 | -8.9% | 1.5% | 21.7% | -16.2 | 3.6%
COc1ccc(OCCC(=O)OCC(=O)NCc2ccccc2OC)cc1 | -10.2% | -18.3% | 3.7% | -30.4 | nt
CCCOc1ccc(Cn2c(C)nc([N+](=O)[O-])c2SCC(O)COC)cc1[N+](=O)[O-] (centres undefined) | 42.0% | ? | 10.4µM* | -37.1 | -0.5%
N#Cc1c(NC(=O)CSc2nnc(-c3ccco3)n2-c2ccccc2)sc2c1CCC2 | 56.2µM* | 23.5% | nt | -39.4 | 0.2%
CC1CCCN(S(=O)(=O)c2cccc(C(=O)NCC3CCCO3)c2)C1 (centres undefined) | nt | nt | nt | -32.9 | nt
O=C(/C=C/c1cn(-c2ccccc2)nc1-c1ccc2c(c1)OCCO2)NCCO | 1.7% | ? | ? | -1.4 | -8.5%

Assay outcomes from PubChem BioAssay.
